Eleven compounds from PubChem BioAssay (NCI) can be followed below.

Among the test systems are NCI-H23 lung; NCI-H226 lung; NCI-H322M lung; HOP-62 NSCLC; NCI-H460 lung; NCI-H522 lung; A549/ATCC NSCLC; 786-0 renal; COLO 205 colon; DU-145 prostate; K-562 leukemia; MALME-3M melanoma; MDA-MB-231 breast; SF-268 CNS; SF-295 CNS; SF-539 CNS; UACC-257 melanoma; M14 melanoma; HCT-15 colon; RXF 393 renal.
Common to all, as to test: NCI-60 one-dose screen, 48 h (100 = growth as untreated, 0 = no growth, -100 = all killed)
Holding throughout (conditions): 10 µM

Each structure is given as a SMILES string. Compounds without any hit were thinned out: in the full panel of roughly 83,000, 20% have a hit.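 In brief: 96-well plates, 48 h treatment, single concentration, percent growth endpoint.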 Unmarked numbers belong to inactive results. Calls of active or inactive are those of the source. How the source made its calls: active means growth percent below 10; inactive means the rest.

`O=C(CC(c1ccccc1)N1CCOCC1)c1ccccc1` (centres undefined): the growth with NCI-H23 lung is 83.3%; in the test with NCI-H226 lung it was 90.8%; with NCI-H322M lung it was 96.9%; in the test on HOP-62 NSCLC, 88.2%; in the test with NCI-H460 lung it was 106%; with NCI-H522 lung, 88.5%. The growth is 97.4% with A549/ATCC NSCLC; 80.9% with 786-0 renal; 116% in the test on COLO 205 colon; 80.3% with DU-145 prostate; 27.9% in the test with K-562 leukemia; 87.6% with MALME-3M melanoma. For the same compound, the growth was 98.6% with MDA-MB-231 breast; 91.8% in the test on SF-268 CNS; 94.9% in the test on SF-295 CNS; 97.5% in the test with SF-539 CNS; 80.5% in the test with UACC-257 melanoma; 95.8% in the test with M14 melanoma. In addition, in the test on HCT-15 colon, the growth was 92.2%.

With `CCN(CCCCCCN1CC(=O)N(CCCCCCN(CC)Cc2ccccc2OC)CC1=O)Cc1ccccc1OC`, the growth was 60.4% in the test with NCI-H23 lung; 107% with NCI-H226 lung; 96.5% with NCI-H322M lung; 79.7% in the test on HOP-62 NSCLC; 75.1% with NCI-H460 lung; 76% in the test on NCI-H522 lung. The growth is 85.8% with A549/ATCC NSCLC; 74.2% in the test with 786-0 renal; 54.6% in the test on COLO 205 colon; 76.7% in the test on DU-145 prostate; 4.44% (active) in the test on K-562 leukemia; 109% in the test on MALME-3M melanoma. In addition, the growth is 93.4% in the test on MDA-MB-231 breast; 90.6% in the test with SF-268 CNS; 72.2% in the test with SF-295 CNS; 92.8% in the test on SF-539 CNS; 108% in the test with UACC-257 melanoma; 82.5% in the test on M14 melanoma. In the test with HCT-15 colon, the growth is 83.5%.

Turning to `COc1ccc2c(c1)-c1c(c3cc(OC)ccc3n(CCN(C)C)c1=O)C2=O`, the growth was 7.11% (active) with NCI-H23 lung; 22% in the test with NCI-H226 lung; -14.4% (active) in the test on NCI-H322M lung; 15.3% with HOP-62 NSCLC; -4.73% (active) in the test with NCI-H460 lung; -11.5% (active) in the test on NCI-H522 lung. For the same compound, the growth in the test with A549/ATCC NSCLC was -18.7% (active); with 786-0 renal, 32.3%; with COLO 205 colon, 14.7%; in the test on DU-145 prostate, 5.1% (active); in the test with K-562 leukemia, 18.6%; in the test with MDA-MB-231 breast, 36.7%. Besides, the growth with RXF 393 renal is 25.2%; with SF-268 CNS, 22.1%; in the test on SF-295 CNS, 7.07% (active); in the test on SF-539 CNS it was 37.7%; in the test on UACC-257 melanoma it was 18.4%; in the test on M14 melanoma, 24%. In addition, in the test with HCT-15 colon, the growth was 21.9%.

As to `O=C1OCC2=C1C(c1cccc(Cl)c1)c1cc3c(cc1N2CCO)CCC3` (centres undefined), the growth in the test on NCI-H23 lung is 8.79% (active); in the test with NCI-H226 lung it was -18.1% (active); with NCI-H322M lung it was 33%; with HOP-62 NSCLC, 21%; with NCI-H460 lung, -12.7% (active); with NCI-H522 lung, -29.2% (active). The growth in the test on A549/ATCC NSCLC is 11.7%; in the test with 786-0 renal it was 18%; with COLO 205 colon, -47.1% (active); in the test on DU-145 prostate, -46.2% (active); in the test on K-562 leukemia, 16.7%; in the test with MDA-MB-231 breast it was -19.3% (active). Besides, the growth is 34.3% in the test with RXF 393 renal; 13.9% in the test on SF-268 CNS; -18.8% (active) in the test on SF-295 CNS; -5.32% (active) in the test with SF-539 CNS; 46% in the test with UACC-257 melanoma; 8.51% (active) with M14 melanoma. In addition, in the test on HCT-15 colon, the growth was 9.71% (active).

Regarding `CCCCCCCCCCCCCCCCN(C(C)c1ccccc1)S(=O)(=O)c1ccc(OC)c(N)c1` (centres undefined), the growth with NCI-H23 lung is 93.7%; in the test with NCI-H226 lung it was 108%; in the test on NCI-H322M lung, 128%; in the test with HOP-62 NSCLC, 117%; in the test on NCI-H460 lung, 107%; in the test with NCI-H522 lung, 90.5%. The growth with A549/ATCC NSCLC is 107%; with 786-0 renal it was 124%; in the test with COLO 205 colon it was 123%; in the test with DU-145 prostate it was 116%; in the test on K-562 leukemia, 89.9%; in the test with MDA-MB-231 breast, 122%. Further, the growth in the test on RXF 393 renal is 131%; in the test with SF-268 CNS, 108%; with SF-295 CNS, 116%; in the test on SF-539 CNS it was 116%; with UACC-257 melanoma, 108%; in the test with M14 melanoma it was 115%. For the same compound, the growth in the test with HCT-15 colon was 115%.

With `COc1ccc2c(c1)N(CCO)C1=C(C(=O)OC1)C2c1cc(OC)c(OC)c(OC)c1` (centres undefined), the growth was 17.4% in the test with NCI-H23 lung; 2.05% (active) with NCI-H226 lung; 17% in the test on NCI-H322M lung; 25.6% in the test with HOP-62 NSCLC; 0.781% (active) with NCI-H460 lung; -36.1% (active) with NCI-H522 lung. Also, the growth in the test on A549/ATCC NSCLC was 13.1%; in the test with 786-0 renal it was 25.3%; in the test with COLO 205 colon, -65.4% (active); with DU-145 prostate it was -30.8% (active); in the test with K-562 leukemia, 15%; in the test on MDA-MB-231 breast, -24.4% (active). In addition, the growth in the test on RXF 393 renal was 55.5%; in the test with SF-268 CNS it was 23.9%; in the test on SF-295 CNS it was -20.6% (active); in the test with SF-539 CNS, -6.38% (active); in the test on UACC-257 melanoma it was 47.4%; in the test with M14 melanoma it was 11.2%. Also, the growth in the test with HCT-15 colon is 5.29% (active).

Consider `CC(C)=CCc1ccc(O)c(=O)cc1C(C)C`, for which the growth with NCI-H23 lung is 12.9%; in the test with NCI-H226 lung, 4.5% (active); in the test on NCI-H322M lung, 10.5%; in the test with HOP-62 NSCLC, 14.6%; with NCI-H460 lung it was 5.04% (active); in the test with NCI-H522 lung, 28.5%. Besides, the growth with A549/ATCC NSCLC is 9.13% (active); with 786-0 renal, 6.68% (active); with COLO 205 colon it was 26.7%; in the test on DU-145 prostate it was 28.5%; with K-562 leukemia it was 11.1%; with MDA-MB-231 breast, 52.4%. The growth is 12.7% with RXF 393 renal; 13.7% in the test with SF-268 CNS; 8.22% (active) in the test on SF-295 CNS; 20% in the test with SF-539 CNS; 13.6% with UACC-257 melanoma; -16.8% (active) with M14 melanoma. The growth in the test on HCT-15 colon was 38.1%.

For `COc1ccc2c(c1)C(=O)c1c-2c(=O)n(CCCN(C)C)c2cc(OC)c(OC)cc12`, the growth in the test with NCI-H23 lung was 48.8%; with NCI-H226 lung, 70.5%; in the test with NCI-H322M lung it was 80%; with HOP-62 NSCLC, 51.4%; in the test with NCI-H460 lung it was 10.9%; with NCI-H522 lung, 56.5%. Further, the growth in the test on A549/ATCC NSCLC was 56.3%; with 786-0 renal it was 71.8%; with COLO 205 colon it was 100%; in the test with DU-145 prostate it was 26.9%; in the test with K-562 leukemia it was 64.5%; in the test on MDA-MB-231 breast it was 103%. Moreover, the growth was 89.4% in the test on RXF 393 renal; 46.9% in the test on SF-268 CNS; 20.7% in the test with SF-295 CNS; 55% with SF-539 CNS; 100% with UACC-257 melanoma; 48.4% in the test on M14 melanoma. The growth in the test on HCT-15 colon is 82.2%.

`O=C(/C(=C/c1ccccc1)CN1CCCCC1)c1ccccc1`: the growth in the test with NCI-H23 lung was -51.5% (active); in the test on NCI-H226 lung, -31% (active); in the test with NCI-H322M lung, 47.1%; with HOP-62 NSCLC, -26.5% (active); in the test on NCI-H460 lung, -23.9% (active); in the test with NCI-H522 lung, -84% (active). Moreover, the growth is -14.2% (active) with A549/ATCC NSCLC; -91.5% (active) in the test with 786-0 renal; -79.1% (active) in the test on COLO 205 colon; 8.22% (active) in the test on DU-145 prostate; 2.9% (active) in the test with K-562 leukemia; -24.8% (active) in the test on MDA-MB-231 breast. Moreover, the growth in the test with RXF 393 renal was -77.6% (active); in the test on SF-268 CNS, -9.79% (active); with SF-295 CNS, 38.6%; in the test on SF-539 CNS, -43.4% (active); in the test on UACC-257 melanoma it was -0.832% (active); in the test on M14 melanoma it was -48.4% (active). The growth in the test on HCT-15 colon was -40.6% (active).

Take `O=C(Nc1ccncc1)C(=O)c1cn(S(=O)(=O)c2cccc(Cl)c2)c2ccccc12`: the growth is 54.2% in the test with NCI-H23 lung; 77.9% in the test on NCI-H226 lung; 102% in the test on NCI-H322M lung; 79.3% with HOP-62 NSCLC; 82.2% in the test on NCI-H460 lung; 32.1% with NCI-H522 lung. Also, the growth in the test on A549/ATCC NSCLC was 75.5%; in the test with 786-0 renal it was 72.8%; in the test with COLO 205 colon it was 117%; in the test with DU-145 prostate, 83.9%; in the test with K-562 leukemia, 19.8%; in the test with MDA-MB-231 breast, 87.4%. Besides, the growth in the test with RXF 393 renal was 89.2%; in the test with SF-268 CNS, 80.9%; with SF-295 CNS, 55.8%; in the test with SF-539 CNS it was 67.3%; with UACC-257 melanoma, 78.1%; in the test on M14 melanoma it was 47%. Further, the growth in the test with HCT-15 colon is 49.2%.

On to `Cc1ncc(-c2ccoc2)c(NC2CCCCCC2)n1`, for which the growth is 97.9% in the test on NCI-H23 lung; 103% in the test on NCI-H226 lung; 80.7% in the test with NCI-H322M lung; 102% in the test with HOP-62 NSCLC; 106% with NCI-H460 lung; 82.8% in the test on NCI-H522 lung. Besides, the growth with A549/ATCC NSCLC is 101%; in the test with 786-0 renal it was 99.2%; with COLO 205 colon, 106%; in the test with DU-145 prostate it was 110%; in the test on K-562 leukemia it was 106%; in the test with MDA-MB-231 breast, 108%. The growth is 113% in the test on RXF 393 renal; 98.9% in the test on SF-268 CNS; 102% in the test on SF-295 CNS; 110% in the test on SF-539 CNS; 96.4% in the test on UACC-257 melanoma; 101% in the test on M14 melanoma. The growth in the test on HCT-15 colon was 103%.
